# Measured values from PubChem BioAssay (NCATS).
# Entries with a potency or affinity are not part of this list. Unmarked numbers belong to inactive results. The rule behind the calls is not given here.
# Details: Ebola virus entry assay, green fluorescence channel
# Note: 0% is about no effect.
row,Structure (SMILES),efficacy [%]
1,CCC1(CC)C(=O)C=CNC1=O,-31
2,CC(C)COC(=O)c1ccc(N)cc1,8.42
3,CC(=O)Nc1ccc(/C=N/NC(N)=S)cc1,33.2
4,Oc1c(Br)cc(Br)c2cccnc12,-19.4
5,Cc1c(C(=O)NCCO)[n+](=O)c2ccccc2n1[O-],-17
6,CCCCC(O)/C=C(C)/C=C/C=C/C(=O)N1CCCC1=O (centres undefined),-13.9
7,c1ccc2c(c1)CCCC2C1=NCCN1 (centres undefined),-12.9
8,COc1ccc2c(c1)CCCC2=O,8.41
9,CN1CCN(c2c(F)cc3c(=O)c(C(=O)O)cn4c3c2SCC4)CC1,-11.6
10,CCN(Cc1ccncc1)C(=O)C(CO)c1ccccc1 (centres undefined),-24.3
11,Nc1ccc(S(=O)(=O)Nc2ccccn2)cc1,-13.9
12,CC(=O)OCC1=C(C(=O)O)N2C(=O)[C@@H](N)[C@H]2SC1,11.9
13,CCn1ccc(NS(=O)(=O)c2ccc(N)cc2)nc1=O,-11.6
14,CCCCCN(CCCOC)C(=O)C(CCC(=O)O)NC(=O)c1ccc(Cl)c(Cl)c1 (centres undefined),-27.8
15,CCN1CCC[C@H]1CNC(=O)c1c(OC)ccc(Br)c1OC,-13.7
16,Clc1ccc(C(c2ccc(Cl)cc2)C(Cl)(Cl)Cl)cc1,25.5
17,CC(C)Cc1ccc(C(C)C(=O)O)cc1 (centres undefined),17.8
18,CN(C)CCOC(=O)C(c1ccccc1)C1(O)CCCC1 (centres undefined),15.2
19,COCCOCC(OC)OC,16.2
